BCLXL inh: blocks human Bcl-xL binding to Bim BH3 peptide. Q07817. GST-Bcl-xL / FITC-Bim BH3 peptide fluorescence polarization. inhibition, % at 10.9 µM. hit rate 0.7% among 320,000;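 active = inhibition above the mean of all tested compounds plus 3 SD, cutoff set per campaign, cut at about 30% in these data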;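 note: 0% = DMSO wells and 100% = unlabeled Bim-BH3 peptide competitor; inhibitors lower millipolarization by displacing the labeled peptide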
CR mimetic SO: lowers age-related superoxide in aged yeast cells; S. cerevisiae aged cells, superoxide DHE fluorescence; stronger effect = lower value; superoxide response (% of plate mean), % at 10 µM; hit rate 0.18% among 330,000; AID 2690;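 active = superoxide response under a set limit, about three screen SD below normal, cut at about 65% in these data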;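 note: yeast aged for seven days with compound at 30 °C before DHE staining; 100% = average MFI of all compound-treated wells on the plate with controls excluded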
LANA-H2A inh: blocks KSHV LANA binding to histone H2A/H2B. cell-free LANA-H2A/H2B peptide, fluorescence polarization. inhibition, % (concentration not given with the values). hit rate 0.6% among 320,000. AID 2629; in the data active = inhibition mostly above about 10%, no sharp cut-off; inactive = mostly below about 6.7%
MEX-5 binding: C. elegans MEX-5 TCR-2 RNA binding activity | hit rate 0.38% among 300,000 | Q9XUB2 | AID 1832 | activity score (negative = inhibition of binding), % at 10 µM | MEX-5/FITC-TCR2 RNA binding, fluorescence polarization; stronger effect = lower value;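 active = inhibition past about -25% in most replicates, and total fluorescence under double the plate's negative control median, limit read from the data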;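 note: 0% = DMSO and -100% = 5 µM competing unlabeled TCR2 RNA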
Target sequence (Q9XUB2 whole entry, looked up): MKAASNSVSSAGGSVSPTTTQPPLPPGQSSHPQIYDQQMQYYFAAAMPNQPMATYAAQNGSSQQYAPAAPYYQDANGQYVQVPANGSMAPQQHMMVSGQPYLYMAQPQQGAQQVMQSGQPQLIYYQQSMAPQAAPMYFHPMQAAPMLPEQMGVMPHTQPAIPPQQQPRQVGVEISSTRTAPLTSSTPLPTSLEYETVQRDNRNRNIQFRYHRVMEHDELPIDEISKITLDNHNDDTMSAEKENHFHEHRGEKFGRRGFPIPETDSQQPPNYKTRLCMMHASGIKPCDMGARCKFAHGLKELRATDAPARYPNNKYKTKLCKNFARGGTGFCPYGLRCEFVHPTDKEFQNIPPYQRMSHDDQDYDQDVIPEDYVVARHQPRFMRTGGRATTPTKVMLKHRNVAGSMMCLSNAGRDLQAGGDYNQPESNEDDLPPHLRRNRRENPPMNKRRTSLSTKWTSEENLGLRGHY
GLD-1 TGE inh: GLD-1-TGE RNA interaction inhibition (C. elegans); Q17339; purified GLD-1 + fluorescein TGE RNA, fluorescence polarization; inhibition, % at 5.96 µM; hit rate 0.44% among 320,000; AID 2280;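 active = percent inhibition above a per-plate cutoff, the plate mean of test compounds plus 3 SD, cut at about 30% in these data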;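 note: 0% = DMSO wells with GLD-1 and probe and 100% = wells lacking GLD-1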
MCL1 BIM primary: inhibitors of human MCL1 binding to BIM-BH3 peptide; Q07820; GST-MCL1 / FITC-Bim-BH3 fluorescence polarization; inhibition, % at 10.9 µM; hit rate 0.68% among 320,000; AID 2057;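 active = inhibition above the mean inhibition of all tested compounds plus 3 SD, set per campaign, cut at about 40% in these data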;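 note: 0% = DMSO wells and 100% = unlabeled Bim-BH3 peptide control; higher means more loss of mP so more displacement of Bim peptide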
GLD1 RNA confirm: GLD-1 TGE RNA interaction inhibition, confirmation; shares compounds with GLD-1 TGE inh; GLD-1/FL-TGE RNA fluorescence polarization, biochemical; inhibition, % at 5.96 µM; hit rate 10% among 550;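 active = average inhibition across triplicates above the hit cutoff set in the primary screen, cut at about 32% in these data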;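 note: 0% = GLD-1 with RNA probe and DMSO and 100% = wells lacking GLD-1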
The depositor's hits bear a star; nt = no result shown. Hits are enriched below; roughly 1.9% of the tested compounds scored in any of these assays.

SMILES	BCLXL inh	CR mimetic SO	LANA-H2A inh	MEX-5 binding	GLD-1 TGE inh	MCL1 BIM primary	GLD1 RNA confirm
CCc1ccccc1NC(=O)CN(C)C(=O)c1cccc(S(=O)(=O)N2CCCCCC2)c1	3	90	2	nt	9	0	nt
CC(C)(C)OC(=O)N1CCN(C(=O)c2[nH]cnc2C(=O)Nc2cccc(Cl)c2)CC1	4	96	-3	nt	3	4	nt
CCc1c(C)sc(NC(=O)OC)c1C(=O)N1CCCCC1	37*	99	4	nt	33*	41*	7
COc1ccc(Nc2ccc(N3C(=O)CC(C)C3=O)cc2[N+](=O)[O-])cn1 (stereo unspecified)	42*	103	3	-12	38*	42*	13
Cc1cc(NCCCCO)n2c(nc3ccccc32)c1C#N	5	96	1	1	0	0	nt
CC1Oc2ccccc2N(CC(=O)NCCN2CCOCC2)C1=O (stereo unspecified)	31*	92	5	1	37*	49*	4
Cc1ccc2nc(N3C(=O)C(O)=C(C(=O)c4ccc(C)o4)C3c3ccc(O)cc3)sc2c1 (stereo unspecified)	2	85	nt	nt	3	9	nt
CC1CCN(C(=O)c2ccc(N3CCOCC3)c([N+](=O)[O-])c2)CC1	nt	106	-1	nt	2	nt	nt
Cc1ccc(NC(=O)CN2C(=O)N/C(=C/c3ccc(C)o3)C2=O)cc1	20	97	5	-6	38*	31	-70
C=CCNC(=O)/C(C#N)=C/c1c(N2CCN(c3ccc(OC)cc3)CC2)nc2c(C)cccn2c1=O	5	94	3	1	33*	10	-8
CC(C)c1ccc(/C=N/n2nnnc2Nc2ccccc2)cc1	43*	96	-2	0	49*	40	-10
CC(C)c1ccc(CCNC(=O)CSC(=S)N2CCCC2)cc1	7	100	-3	-1	-1	14	nt
O=C(NCCOc1ccc(Cl)cc1)c1ccc2ccccc2n1	4	87	4	nt	54*	2	-4
CC(=O)Nc1ccc(N2C(=O)c3cccc(NC(C)=O)c3C2=O)cc1	2	111	6	1	51*	2	0
COc1ccc(Br)cc1CN(C)C(=O)c1ccccc1OCc1c(C)noc1C	0	110	-1	-1	-2	-2	nt
C=CCc1cccc(/C=N/n2c(C)nnc2C)c1O	24	108	-7	-22	31*	29	35*
O=C(NNc1c2ccccc2nc2ccccc12)C12CC3CC(CC(C3)C1)C2	5	95	5	0	-5	3	nt
O=[N+]([O-])c1c(Nc2ccccn2)cc(Cl)c2nonc12	-9	87	3	0	43*	-39	3
CC(C)c1ccc(C(=O)NCc2ccc(Cl)cc2)cc1	2	98	-2	2	4	9	nt
COc1ccccc1C(CNC(=O)c1oc2ccccc2c1C)N1CCCC1 (stereo unspecified)	-3	97	-4	nt	-2	3	nt
Cc1cc(=O)oc2c(CN3CCCC3)c(O)c(Cl)cc12	25	92	5	-9	30	26	nt
C[C@@H]1CN([C@@H](C)CO)C(=O)c2cc(N(C)C)ccc2O[C@@H]1CN(C)S(C)(=O)=O	nt	114	0	nt	7	nt	nt
O=C(NCCCCCCNC(=O)c1cncc(O)c1)c1cncc(O)c1	7	85	2	-3	0	1	nt
CCOC(=O)c1c(-c2ccccc2)oc2cc(CN(C)C)c(O)c(CN(C)C)c12	35*	107	49*	-2	37*	49*	7
Cc1ccc(-n2nc(-c3ccc(OC(F)(F)F)cc3)cc2N)cc1C	0	103	4	1	5	-5	nt
SMILES	BCLXL inh	CR mimetic SO	LANA-H2A inh	MEX-5 binding	GLD-1 TGE inh	MCL1 BIM primary	GLD1 RNA confirm
CCOc1ccc(-c2noc(-c3cccnc3)n2)cc1OCC	1	95	8	nt	102*	3	-2
CC(C)N1C(=O)C2ON(c3ccccc3)C(c3cccs3)C2C1=O (stereo unspecified)	7	88	7	1	38*	10	-5
COCCNc1ccc([N+](=O)[O-])cc1C(=O)Nc1cccc(C)n1	5	87	-4	-2	68*	4	1
O=C(COC(=O)/C=C/c1cccc(Cl)c1)NC1CCCC1	-6	120	-12	nt	5	-10	nt
Cc1cc(C(=O)OCC(=O)NC(C)c2ccc(F)cc2)c(C)o1 (stereo unspecified)	-8	127	-2	nt	4	-9	nt
Cc1ccc(OCC(=O)c2cc(C)c(C)cc2C)c([N+](=O)[O-])n1	10	93	16	1	10	11	nt
O=c1c2c(ncn2C2CCCC2)n(Cc2ccccc2)c(=O)n1CCOc1ccccc1	-1	97	3	1	1	4	nt
COc1ccc(CCN2C(=S)N(C)C(=O)C2CC(=O)Nc2ccc(F)cc2)cc1 (stereo unspecified)	5	108	1	-4	61*	7	-2
CCOc1c(Cl)cc(C2NC(=O)NC(C)=C2C(=O)NCc2ccccc2)cc1OC (stereo unspecified)	0	95	2	1	3	-1	nt
CCOc1cc(CNCc2cccs2)cc(Br)c1OCC	-1	119	0	3	37*	-6	6
N#CC1=C(N)Oc2c(oc(CO)cc2=O)C1c1ccccc1[N+](=O)[O-] (stereo unspecified)	38*	123	-1	-10	37*	37	26
CC(C)CC(NC(=O)c1ccc(Cl)cc1)C(=O)O (stereo unspecified)	1	108	1	0	6	8	nt
CC1CC(=O)Nc2ccccc2N1C(=O)CSc1ccc2ccccc2n1 (stereo unspecified)	nt	111	-4	nt	-4	nt	nt
COc1ccc(C)cc1C1=CC(=O)C[C@H](c2ccc(F)cc2)C1	3	99	1	nt	34*	4	-5
CNc1oc(C)nc1S(=O)(=O)c1ccc(C)cc1	5	103	0	2	-10	2	nt
CC(=O)Nc1ccc(NC(=O)CCn2c(=S)oc3ccccc32)cc1	-5	108	-1	0	1	2	nt
CCOC(=O)C1=C(O)c2ccccc2C(=O)/C1=C\c1ccc(C)cc1	37*	126	3	nt	57*	43*	-6
O=c1c2cccc(Cl)c2nc2n1Cc1ccccc1-2	11	116	4	-2	42*	19	1

High-throughput results: PubChem BioAssay, several laboratories
